Source: PubChem BioAssay AID731 (The Scripps Research Institute Molecular Screening Center, 2007)
The whole screen tested about 200,000 compounds, of which about 520 (0.26%) were called active. This is one part of a sample in which actives are shown more often than they occur. Cut-off read from the data, not from the text of the source: active = activation above about 23%; inactive = the rest.

The compounds below were run against Peroxisome proliferator-activated receptor gamma (Homo sapiens) (UniProt P37231) (assay: enhancers of SRC-3 binding to PPARgamma – biochemical, primary screen (AID 731;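 note: 0% = DMSO and 100% = reference agonist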)). Conditions: biochemical PPARgamma/SRC-3 coactivator recruitment assay; at 8 µM; active compounds read high.
Peroxisome proliferator-activated receptor gamma (Homo sapiens), sequence (P37231 whole entry, looked up): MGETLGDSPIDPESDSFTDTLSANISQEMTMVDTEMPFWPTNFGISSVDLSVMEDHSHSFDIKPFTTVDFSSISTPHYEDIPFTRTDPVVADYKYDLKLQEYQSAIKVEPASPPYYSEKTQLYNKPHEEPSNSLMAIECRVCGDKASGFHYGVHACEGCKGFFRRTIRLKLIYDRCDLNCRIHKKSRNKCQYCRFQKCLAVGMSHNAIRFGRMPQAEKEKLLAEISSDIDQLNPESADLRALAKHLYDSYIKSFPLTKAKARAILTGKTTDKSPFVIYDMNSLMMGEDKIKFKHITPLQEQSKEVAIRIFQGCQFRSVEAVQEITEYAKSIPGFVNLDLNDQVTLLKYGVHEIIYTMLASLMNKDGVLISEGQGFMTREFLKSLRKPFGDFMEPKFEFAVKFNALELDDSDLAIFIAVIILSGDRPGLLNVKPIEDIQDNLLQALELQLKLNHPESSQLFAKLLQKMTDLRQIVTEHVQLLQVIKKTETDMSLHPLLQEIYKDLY

activation, inactive:
CCN(CC(=O)NCc1cccs1)C(=O)c1ccccc1F 1.34%
COc1ccccc1C1/C(=C(/O)c2ccc(C)cc2)C(=O)C(=O)N1Cc1ccco1 (stereo unspecified) -1.85%
Cc1cnc(C(=O)N2CCCC(C(=O)c3ccc(C(F)(F)F)cc3)C2)cn1 (stereo unspecified) -0.94%
O=C(NC(=S)Nc1cccc(-c2ccc(CO)o2)c1)c1cccs1 9.26%
COc1cc(NS(=O)(=O)c2ccc(NC(=O)c3ccc(S(=O)(=O)N4CCCCC4)cc3)cc2)ncn1 -0.22%
COc1cc(NC(=O)c2cc([N+](=O)[O-])ccc2Br)ccc1NC(=O)c1ccco1 -4.35%
CC(=O)N/N=C(\C)c1ccc(Br)cc1Br -1.47%
CCCCC1N2CC3([N+](=O)[O-])CN1CC([N+](=O)[O-])(C2)C3(C)C (stereo unspecified) 3.26%
CCc1nnc(NC(=O)[C@@H](NC(=O)c2cccc(C)c2)C(C)C)s1 -2.92%
Cc1ccc(S(=O)(=O)N(C)CC(=O)OCC(=O)N2CC(=O)Nc3ccccc32)cc1 -1.93%
CCn1c(=O)cc(SCC(=O)NCCC2=CCCCC2)c2ccccc21 10.5%
COc1ccc(-c2nnc3ccc(SCc4ccccc4)nn23)cc1 3.96%
Cc1ccc2[nH]c3c(=O)n(Cc4ccccn4)cnc3c2c1 8.8%
CC(C(=O)O)n1cnc2sc3c(c2c1=O)CCCC3 (stereo unspecified) 4.24%
CCOc1cc(/C=N/NC(=O)c2ccc(CSc3nncn3C)cc2)ccc1OCC(=O)N1CCOCC1 -1.91%
CCOc1ccc(/C=N/NC(=O)C(C)Sc2ccccn2)cc1OCC (stereo unspecified) 4.85%
O=C(N/C(=C\c1ccc(F)cc1)C(=O)N1CCCCCC1)c1ccccc1 2.6%
CC(=O)n1cc([C@@H]2C=C(C(=O)N3CCN(Cc4ccc5c(c4)OCO5)CC3)O[C@H](OCc3ccc(CO)cc3)C2)c2ccccc21 -1.58%
CCCCn1nc(C(=O)Nc2ccc(S(=O)(=O)Nc3ncccn3)cc2)c2ccccc2c1=O 2.84%
CCN(CC)c1ccc2c(Nc3ccccc3)c(C=O)c(=O)oc2c1 -1.59%
O=C(O)CCCCOn1ccnc1 -4.37%
C/C(=C\c1ccccc1)C1NC(=O)c2c(sc3c2CCCC3)N1 (stereo unspecified) 6.88%
Cc1cc(C)cc(C(=O)N(CCc2ccccc2)C2=CC3CCC(C2)N3C)c1 (stereo unspecified) 0.55%
COc1ccc2c(Cl)c(C(=O)NCc3ccco3)sc2c1 -2.31%
O=C(NCc1cccs1)c1ccc(Br)o1 1.17%
COc1cc(OC)c(-n2cc(-c3ccc(Cl)cc3)[nH]c2=O)cc1Cl 2.05%
COC(=O)c1cc(C(=O)OC)cc(N2C(=O)CC(N3CCN(c4ccccc4)CC3)C2=O)c1 (stereo unspecified) -12.5%
COC(=O)Cc1ccc(NC(=S)NCc2ccco2)cc1 -0.79%
Cc1nc(N2CCOCC2)c2c(C)c(C(=O)Nc3ccc(C(F)(F)F)cc3)sc2n1 6.42%
Cn1cc(-c2ccccc2)cc(C#N)c1=O 1.51%
CC(=O)Cc1nsc(NC(=O)c2ccc(Cl)cc2Cl)n1 -0.15%
COc1ccc(C(CC(=O)Nc2ccc(C)cc2)NC(=O)C(F)(F)F)cc1 (stereo unspecified) 1.26%
Cc1cc(C)c2nc(N3CCCC3)c(C#N)cc2c1 -3.43%
Cc1ccc(Cl)cc1NC(=O)C1CCN(S(C)(=O)=O)CC1 -1.48%
Cc1ccccc1NC(=O)C(C)c1ccc(-c2ccccc2)c(F)c1 (stereo unspecified) -1.23%
O=C(NCc1ccco1)C(=O)c1cn(CC(=O)N2CCCCCC2)c2ccccc12 4.6%
Cc1ccccc1N/C(SCc1ccc(Cl)cc1)=C(/C#N)C(N)=O -0.24%
Cc1ccn(CC(=O)N2N=C(C(F)F)CC2(O)C(F)F)n1 (stereo unspecified) 3.61%
CCNCCC(=O)N1c2ccccc2Sc2ccc(NC(=O)OCC)cc21 -12.4%
CCC1(CC)NC(=O)N(CC(=O)OCC(=O)Nc2ccc(C(F)(F)F)cc2)C1=O -5.07%
CCc1ccc(C(=O)OCC(=O)Nc2cccc(S(=O)(=O)NC3=NCCCCC3)c2)cc1 -1.75%
O=C(CNC(=O)C(c1ccccc1)c1ccccc1)N/N=C\c1ccc2c(c1)OCO2 -7.73%
CN(C)c1nnnn1-c1ccc(Cl)cc1 -1.68%
CC(C)[C@H](NC(=O)c1ccc(F)cc1)C(=O)OCC(=O)NC(=O)c1cccn1C 1.86%
CCS(=O)(=O)Nc1cccc(-c2cc(-c3ccccc3)c3cc(C)ccc3n2)c1 -3.81%
O=C(O)Cc1sc(-c2ccc(C(=O)O)cc2)nc1-c1ccccc1 8.03%
CC(C)/C=N/NC(=O)c1cc(Br)ccc1O 4.98%
Cc1cccc(OCCNC(=O)CSc2ccc(C(F)(F)F)cc2[N+](=O)[O-])c1 -3.57%
O=C(NCc1ccco1)c1cc(-c2cccnc2)nc2ccc(Cl)cc12 7.42%
Cc1ccccc1C1=N/C(=C/c2cccnc2)C(=O)O1 5.51%
O=C(O)CCS(=O)(=O)c1ccc(-c2ccccc2)cc1 -2.87%
CCN(CC)c1ccc2cc(C(=O)O)c(=O)oc2c1 1.62%
CC(C)(C)c1ccc(/C=C/C(=O)Nc2ncccn2)cc1 -0.41%
COC(=O)CCc1sc(Nc2ccc(Br)cc2)nc1-c1ccc(OC)cc1 4.66%
O=C(Cc1ccccc1)NNS(=O)(=O)c1ccc([N+](=O)[O-])cc1 1.7%
CC1CC(C)CN(CCC(=O)Nc2ccc3c(c2)CCC3)C1 (stereo unspecified) 6.43%
COc1ccc(S(=O)(=O)N2CCOCC2)c(C)c1C 13.6%
NS(=O)(=O)c1ccc(CCNC(=O)c2ccc([N+](=O)[O-])cc2[N+](=O)[O-])cc1 6.7%
N#C/C(=C(\O)C(F)(F)F)c1nnc2n1CCCCC2 -0.75%
Cc1cc(C)cc(N(CC(=O)NCCSCc2ccco2)S(C)(=O)=O)c1 5.41%
O=C(NCc1cccs1)C1CCN(S(=O)(=O)c2ccc(Cl)cc2)CC1 0.55%
CC1c2nc3ccccc3n2C(CC(=O)NCCCN2CCOCC2)C(=O)N1Cc1ccccc1 (stereo unspecified) -3.13%
COc1ccc(C2CC(c3ccccc3)=NN2C(=O)COC(=O)COc2ccccc2)cc1 (stereo unspecified) -0.96%
COc1ccc(/C=N/Nc2ncnc3sc4c(c23)CCCC4)cc1O -0.73%
COc1ccc(N2CCN(CCCNC(=O)C3CCN(S(=O)(=O)N4CCOCC4)CC3)CC2)cc1 -2.17%
COc1cc(C(=S)N2CCOCC2)ccc1O 6.53%
COc1cc(NS(=O)(=O)c2ccc(NC(=O)CN3C(=O)c4ccccc4C3=O)cc2)ncn1 4.24%
[O-][n+]1onc2c1CCc1[nH]c(-c3ccccc3)nc1-2 0.76%
CCOc1ccc(CCNC(=O)CSc2cc(=O)n(C)c3ccc(Cl)cc23)cc1OCC 10.2%
Cc1nc(SCC(=O)N2CC(=O)Nc3ccccc32)c2c(C)c(C)sc2n1 7.47%
Cc1cc(C(=O)CSc2nc(N)cc(=O)[nH]2)c(C)n1CCc1ccc(Cl)cc1 5.4%
Cc1cc(=O)oc(C)c1C(=O)NCCN(C)Cc1ccccc1 1.75%
CN(C)c1ccc(C(CC(=O)O)C(=O)O)cc1 (stereo unspecified) 5.46%
O=C(CSc1nc2cccnc2n1Cc1ccccc1)N1CCc2ccccc21 -2.44%
CN(C)c1ccc(C(=S)N2CCN(C(=S)Nc3ccc(Cl)cc3)CC2)cc1 2.08%
COc1ccc(-c2nnco2)cc1OC -2.7%
CCCCCOc1ccc(/C=C/C(=O)NCCc2nc3ccccc3[nH]2)cc1OC 0.87%
CCCC(c1nnnn1C(C)(C)C)N1CCN(Cc2ccccc2)CC1 (stereo unspecified) 0.32%
COc1ccc(OC)c(CNC(=O)c2cc(=O)[nH]c3ccc(S(=O)(=O)N4CCCC4)cc23)c1 1.02%
N#Cc1c(-c2ccc(F)cc2)cc(C2CC2)nc1SCC(=O)c1cccs1 -1.78%
N/C(=N\OC(=O)c1ccc([N+](=O)[O-])cc1)c1ccccn1 -2.22%
Cc1ccc(C2=NN(C(=O)COc3ncnc4ccccc34)C(c3ccco3)C2)cc1 (stereo unspecified) 6.22%
Cc1cccc(OCc2nnc(SCC(=O)N3CCN(C(=O)c4ccco4)CC3)n2C)c1C 9.2%
CNc1ccc(NC(C)=O)cc1[N+](=O)[O-] -3.86%
CN1CCC(OC(=O)COc2ccc(Cl)cc2Cl)CC1 -2.65%
O=[N+]([O-])c1ccc(Sc2n[nH]c(-c3ccco3)n2)nc1 2.58%
O=S(=O)(NC1CCCCC1)c1ccc(F)c2ccccc12 7.29%
CCOc1ccc(Br)cc1S(=O)(=O)Nc1cccc(S(=O)(=O)N(CC)CC)c1 -0.46%
C/C(=N\NS(=O)(=O)c1ccc(Cl)cc1)c1ccc(NC(=O)c2ccco2)cc1 7.63%

activation, active:
CN(C)c1ccc(N/C=C/C(=O)C(F)(F)F)cc1 23.6%
COC(=O)c1ccccc1SC1CC(=O)N(c2cccc(C)c2)C1=O (stereo unspecified) 33%
O=C(CSc1c2c(nc3ccc(Cl)cc13)CCCC2)NCc1ccco1 31.6%
Fc1ccc(COc2cccc(-c3n[nH]c(=S)o3)c2)cc1 29.3%
O=C(Oc1ccccc1)Oc1ccc2c(c1)oc(=O)c1ccccc12 57.2%
COc1cc(C(=S)N2CCOCC2)cc(OC)c1OC(=O)c1cc([N+](=O)[O-])c(C)c([N+](=O)[O-])c1 27.4%
Cn1c(-c2sc3cc(C(F)(F)F)cnc3c2-c2ccccc2)n[nH]c1=S 50%
